Broadly, the inhibition is the change of the read-out against control, counted positive when it falls.

Screen size: about 320,000 compounds; about 1,300 (0.41%) were called active. Inconclusive results (about 3%) are left out. How the calls were made is not given here. These entries were drawn from the full list. Potency and affinity values are given separately.

A short description of this test: growth inhibition of non-replicating M. tuberculosis (AID 488890).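 Further: plate controls were DMSO cells for no effect and high antibiotic wells for full effect.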 Particulars: Mycobacterium tuberculosis non-replicating, at 25 µM, stronger effect = higher value.
As to `COCCN(C(=O)CSc1nc2ccccc2o1)c1c(N)n(Cc2ccccc2)c(=O)[nH]c1=O`, the inhibition was determined as 10.9%. The same measure for `Cc1ccc(NC(=O)CCCCCCCCCCC2COCCO2)c(C)c1` (stereo unspecified): -9.85%; for `CN(C(=O)COC(=O)c1ccc(Br)c(S(=O)(=O)N2CCOCC2)c1)C1CCCCC1`: 11.1%; for `Cc1cc(-c2nnco2)c(C)n1-c1ccccc1`: 11.1%. Take `O=C1NC2(CCCCCC2)C(=O)N1Cc1ccc([N+](=O)[O-])cc1`: the inhibition is -2%. To `O=C1C(=O)N(CCN2CCOCC2)C(c2ccccc2F)/C1=C(\O)c1ccc(S(=O)(=O)N2CCOCC2)cc1` (stereo unspecified) belongs 2.92%. The same measure for `O=C(COc1ccccc1)N/N=C/c1sc(=O)n(Cc2cccc(C(=O)O)c2)c1Cl`: -0.36%; for `CC[C@H](C)C(C(=O)N1CCN(C(=O)OC(C)(C)C)CC1)n1cc(C(CC(C)C)NC(=O)OC(C)(C)C)nn1` (stereo partly specified): 10.5%; for `CCOC(=O)c1ccc(CNC(=O)Cn2nnc(-c3cccc(C)c3)n2)o1`: 4.91%. To `Cc1ccccc1NC(=O)COC(=O)CCSc1ccccc1` belongs 61.5%; to `CCOc1ccc(C(=O)n2cc(C(=O)OC)c3ccccc32)cc1`, 24.8%; to `O=C1CCc2cc(S(=O)(=O)NCc3ccc(F)cc3)cc3c2N1CCC3`, 22.8%.

As for `COc1ccc(CNC(=O)CSc2ncn[nH]2)cc1OC`, the inhibition is -3.59%.

`COC(=O)c1ccc(NC(=O)CN2CCN(S(=O)(=O)c3cc(Cl)ccc3OC)CC2)cc1`: the inhibition came to 54.1%. With `CN1CCc2c(sc(NC(=O)c3ccco3)c2C(N)=O)C1`, the inhibition is 0.26%.

In the case of `COC(=O)c1sc(NC(=O)c2ccco2)c(C#N)c1C`, the inhibition was 16.9%.

As to `COC(=O)c1c(NC(=O)Cc2ccccc2)sc2c1CCN(C(C)C)C2`, the inhibition was -13.3%. For the molecule `COC(=O)c1c(NC(=O)c2ccco2)sc2c1CCN(C(C)C)C2`, the inhibition was 2.92%.

Regarding `CN1CCc2c(sc(NC(=O)c3ccc(C(=O)c4ccccc4)cc3)c2C(N)=O)C1`, the inhibition is -13.4%. To `COC(=O)c1sc(NC(=O)c2c(OC)cccc2OC)c(C#N)c1C` belongs -6.6%. The same measure for `COc1ccc(/C(C)=N/OCC(=O)N=Nc2c(O)[nH]c3ccccc23)cc1`: -24.1%. To `CCC(C)NC(=O)/C=C/c1cccs1` (stereo unspecified) belongs 59.1%. In the case of `COc1ccc(CNC(=O)N2CCN(c3ccccc3OC)CC2)cc1`, the inhibition is 1.13%. Consider `O=C(CCc1nc2ccccc2c(=O)[nH]1)Nc1nnc(SCc2ccc(F)cc2)s1`, for which the inhibition is -4.81%. Take `O=C(Cc1ccccc1)c1ccccc1C(=O)N1CCCCC1`: the inhibition was 9.16%.

On to `O=C(Nc1ccc(Cl)c(Cl)c1)Nc1nnc(-c2ccncc2)s1`, for which the inhibition is 68.9%.

Consider `O=C(Nc1ccc(Cl)cc1)Nc1nnc(-c2ccncc2)s1`, for which the inhibition was 16.2%. The same measure for `CC1CCCC(NC(=O)COC(=O)c2ccc(Cl)nc2)C1C` (stereo unspecified): -6.83%; for `C=CCn1c(C)csc1=Nc1ccccc1C`: 10.7%; for `CCc1ccccc1NC(=O)c1noc(C(C)C)c1[N+](=O)[O-]`: -10.1%.

For `Cc1nn(Cc2ccccc2Cl)c(C)c1NC(=O)c1noc(C(C)C)c1[N+](=O)[O-]`, the inhibition was -8.32%. Take `O=C1CN(S(=O)(=O)c2ccccc2)CCN1`: the inhibition was 3.07%. The same measure for `O=C(CC(c1ccccc1)c1ccccc1O)NCc1ccccc1Cl` (stereo unspecified): 23.8%; for `O=C1CSC(=Nc2ccc(Cl)cc2)N1Cc1cccnc1`: 1.07%; for `O=C(O)c1ccc(N=C2SCC(=O)N2Cc2ccccc2)cc1`: 7%. To `O=C1CSC(=S)N1c1cccnc1` belongs 11.9%; to `O=C(O)c1ccc(N2C(=O)CSC2=S)cc1`, 74.2%; to `N#Cc1ccc(OCC(O)CN2CCN(CC(O)COc3ccc(C#N)cc3)CC2)cc1` (stereo unspecified), -21.4%. The same measure for `Cc1ccc(-c2nnc(-c3cccnc3)o2)cc1`: 37.8%; for `Brc1ccc(-c2nnc(-c3cccnc3)o2)cc1`: 68.4%; for `CN(C)S(=O)(=O)c1cccc(-c2nnc(SCc3cc(Cl)cc4c3OCOC4)n2N)c1`: 23.1%.

In the case of `Cc1onc(-c2ccccc2Cl)c1C(=O)Nc1ccccc1O`, the inhibition was 8.07%.

Regarding `CN1CC(=O)N/C1=N\C(=O)Nc1ccc(O)cc1`, the inhibition is -12.3%. The same measure for `CN1CC(=O)NC1=NC(=O)c1cc(F)c(F)cc1Cl`: -0.31%; for `COc1ccc(C2NC(=S)NC(C)=C2C(=O)Nc2ccccn2)cc1OC` (stereo unspecified): -7.65%. Take `Cc1ccc(COC(=O)c2cc(S(=O)(=O)N3CCOCC3)ccc2C)cc1`: the inhibition was found to be 40.1%. Take `C/C(=N/NC(=O)c1ccncc1)c1cc2ccc(O)cc2oc1=O`: the inhibition is 78.4%. To `COc1ccc2oc(=O)c(/C(N)=N/NC(=O)c3ccncc3)cc2c1` belongs 61.4%; to `C/C(=N\NC(=O)c1ccncc1)c1cc2ccccc2o1`, 69.3%. To `COc1ccc(/C(C)=N/NC(=O)c2ccncc2)cc1` belongs 67.2%; to `O=C(CCC(=O)N1CCOCC1)NCCc1ccc(F)cc1`, 5.21%.

As to `CC(C)C(NCC(=O)Nc1ccccc1C(=O)NC1CC1)c1ccccc1` (stereo unspecified), the inhibition came to 19.6%. Regarding `CCC(C)(C)NS(=O)(=O)c1cc(CN2C(=O)c3cccnc3C2=O)ccc1OC`, the inhibition came out at 17.1%. The same measure for `CCOC(=O)N1CCN(C(=O)COc2ccc3c(c2)C(=O)CC2(CCN(C(C)=O)CC2)O3)CC1`: -4.94%; for `O=C1CC2(CCCCC2)Oc2ccc(OCC(=O)N3CCOCC3)cc21`: 43.3%.

Take `COc1ccc(C(=O)CC(=O)c2ccc(OC)cc2)cc1`: the inhibition was determined as 19.6%. In the case of `O=C(CNC(=O)c1ccco1)Nc1cccc(Cl)c1`, the inhibition is -9.33%.

Turning to `O=C(CCNC(=O)c1ccco1)Nc1ccc(Cl)c(C(F)(F)F)c1`, the inhibition came to 4.07%. `O=C(Nc1ccc(Cl)c(C(F)(F)F)c1)c1ccco1`: the inhibition was 71.2%. The same measure for `O=C(CCNc1cc(Cl)cc(Cl)c1)c1ccco1`: -7.67%. In the case of `O=C(CNC(=O)c1ccco1)Nc1ccc(F)cc1`, the inhibition was -22.8%. With `O=C(/C=C/Nc1ccc(F)cc1)c1ccco1`, the inhibition was -1.7%. To `COc1ccc(C(=O)CCNc2cccc(Cl)c2)cc1` belongs 73.7%. `O=C(CN1C(=O)NC2(CCCCC2)C1=O)N1CCN(c2ncccn2)CC1`: the inhibition amounted to 3.11%. On to `CC(C)(SC(=S)N1CCCCCC1)C(=O)O`, for which the inhibition was 13.4%.

Regarding `CC1=C(C(=O)NCc2ccc3c(c2)OCO3)C2(CCC(C)CC2)OC1=O` (stereo unspecified), the inhibition was 1.75%. To `COc1ccccc1-n1cnnc1SC(C)C(=O)Nc1ccc(NC(C)=O)cc1` (stereo unspecified) belongs -12.2%; to `Oc1c(C(c2ccc(F)cc2)N2CCc3ccccc3C2)sc2ncnn12` (stereo unspecified), 13.3%. The same measure for `Cc1cc(C)cc(OCc2nnc(SCC(=O)c3ccccc3)o2)c1`: -6.78%; for `C/C(N)=C(/C#N)C(=O)CSc1nnc(C)n1-c1ccccc1`: -16.6%. Take `O=C(O)C(F)(F)S(=O)(=O)O`: the inhibition was -5.17%. To `Cc1cccc(NC2=NC3(CCCCC3)N=C(N)N2)c1` belongs 22.2%; to `Cc1ccc(C)c(NC(=S)NCc2ccc3c(c2)OCO3)c1`, 79.5%; to `CC(=O)Nc1ccc(Nc2ccc3nonc3c2[N+](=O)[O-])cc1`, 1.34%. The same measure for `COc1cccc(CNC(=O)CCNS(=O)(=O)c2ccc3[nH]c(=O)oc3c2)c1`: -5.61%. To `Cc1ccc(C(=O)NCC(=O)Nc2ccc(F)c(F)c2F)cc1` belongs -13.1%.

Turning to `O=C(Cn1nnc(-c2ccccc2)n1)NNC(=O)c1ccco1`, the inhibition is 67.8%. Turning to `COc1cc(/C=N/NC(N)=O)ccc1OC(=O)c1cccs1`, the inhibition came to 2.79%.

In the case of `O=C(N/N=C/c1ccc(OC(=O)c2ccco2)cc1)c1ccncc1`, the inhibition stood at 69%.

For the molecule `COc1cc(/C=N/NC(=O)C(N)=O)ccc1OC(=O)c1cccs1`, the inhibition was -4.85%. The same measure for `COc1ccc(C(=O)Oc2ccc(/C=N/Nc3ccc(Cl)c(C(=O)O)c3)cc2OC)cc1`: 12.6%; for `O=C(N/N=C\c1ccc(OC(=O)c2ccco2)cc1)c1ccc(Cl)cc1`: 78.6%. For the molecule `COc1cc(/C=N/Nc2ccc(Cl)c(C(=O)O)c2)ccc1OC(=O)c1ccccc1F`, the inhibition was 39%. The same measure for `Cc1ccc(C(=O)N/N=C\c2ccc(OC(=O)c3cccs3)cc2)cn1`: -8.9%.

In the case of `O=C(N/N=C\c1ccc(OC(=O)c2cccs2)cc1)c1ccc(Cl)cc1`, the inhibition came to 52.2%. For the molecule `COc1ccc(C2CC(C(F)(F)F)n3ncc(C(=O)O)c3N2)cc1OC` (stereo unspecified), the inhibition is -8.85%. To `COc1cc(OC)cc(C(=O)NC(=S)N2C[C@H]3C[C@H](C2)c2cccc(=O)n2C3)c1` belongs -9.19%; to `CN(CC(=O)NCc1cccnc1)S(=O)(=O)c1ccc(F)cc1`, -7.08%.

On to `COc1ccc(/C=N/NC(=O)c2ccccc2OCc2ccccc2)c(OC)c1`, for which the inhibition amounted to 32%. `C/C(=N\NC(=O)Cc1ccc([N+](=O)[O-])cc1)c1cccnc1`: the inhibition was -2.22%. Consider `Cc1cc(C(=O)NNC(=O)c2cccs2)c(C)o1`, for which the inhibition is 5.92%.

As to `COc1ccccc1C(=O)Nc1ccc(S(=O)(=O)Nc2nccs2)cc1`, the inhibition was determined as 16%. To `COc1cccc(C2C(C#N)=C(N)SC(c3ccccc3)C2[N+](=O)[O-])c1` (stereo unspecified) belongs 20.5%. Take `Cc1ccccc1C1=NC(c2ccc(F)cc2F)ON1` (stereo unspecified): the inhibition amounted to 8.21%. To `O=C(NCCCN1CCOCC1)c1ccccc1-c1ccccc1` belongs 3.82%; to `CSc1ccccc1NC(=O)c1cc(C)on1`, 1.57%; to `COc1cc(C(=O)Nc2nc(OC)c(-c3ccccc3)c(OC)n2)cc(OC)c1OC`, -16.2%. On to `COc1ccc(/C=N/NC(=O)c2cccnc2)cc1CN1CCOCC1`, for which the inhibition amounted to 8.75%. Consider `CCOc1cc(/C=N/NC(=O)COc2ccc(C)cc2)ccc1OC(=O)c1cccs1`, for which the inhibition came to 48.1%. To `COc1cc(/C=N/NC(=O)COc2ccccc2C)ccc1OC(=O)c1cccs1` belongs 30.8%; to `CCOc1cc(/C=N/NC(=O)COc2ccccc2C)ccc1OC(=O)c1cccs1`, 9.01%; to `COc1ccc(/C=N/NC(=O)c2ccc(Br)cc2)cc1CN1CCOCC1`, -2.91%. The same measure for `COc1cc(/C=N/NC(=O)CNC(=O)c2ccccc2)ccc1OC(=O)c1cccs1`: 39.5%. The same measure for `COc1cc(/C=N\NC(=O)c2ccc(C)nc2)ccc1OC(=O)c1cccc(F)c1`: -1.23%; for `COc1cc(/C=N/NC(=O)c2ccncc2)ccc1OC(=O)c1cc(OC)c(OC)c(OC)c1`: 52.1%. For the molecule `COc1cc2[nH]c(=O)n(CCC(=O)NCCC(C)C)c(=O)c2cc1OC`, the inhibition was -11%.

For the molecule `O=C(NCCC1CCCCN1S(=O)(=O)c1cccs1)C(=O)NCc1ccccc1` (stereo unspecified), the inhibition came out at 10.3%.

Take `CC1(C)CC(=O)C=C(/C=C/c2ccccc2)C1`: the inhibition is -7.3%. With `COc1ccc(CN(C)C(=O)c2ccc(NS(=O)(=O)c3ccc4[nH]c(=O)[nH]c4c3)cc2)c(OC)c1OC`, the inhibition was found to be 35.7%. As for `O=C(N/N=C/C(Br)=C/c1ccccc1)c1ccccc1F`, the inhibition is 49.9%. To `O=C(c1cc(S(=O)(=O)N2CCC3(CC2)OCCO3)ccc1F)N1CCC2(CC1)OCCO2` belongs -5.64%.

The values above are taken from PubChem BioAssay AID488890 (Southern Research Specialized Biocontainment Screening …, 2010).
